Among the data in PubChem BioAssay (NCATS) are Potency values, retold here.

Inconclusive results are not listed. Where a call stands in place of a potency, no number is given. Active and inactive are the calls of the source. The call rests on the fitted dose curve; in most records, active means well fitted cell-killing curve with a large enough effect; inconclusive means small, poorly fitted or top-dose-only effect; inactive means flat fitted curve, though single readings scatter.
Potency means the concentration at half of the fitted maximal effect.

The assay can be described thus: Quantitative highthroughput screen to assess conditional lethalithy of P12 Ichikawa cells grown in RPMI1640 with dialyzed fetal bovine serum (RPMI+ds) (AID 1963880). Further: nearly all actives have a fitted effect of over 35% in size. As to conditions: ATP luminescence, 48 h; Potency: P12-Ichikawa viability; series mostly up to 45.8 µM. Summed up:
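Each medium arm—HPLM with 10% dialyzed FBS, or RPMI1640 with 5 mM glucose and 10% untreated or dialyzed FBS—was screened against an 11-point, 3-fold compound titration for 48 h at 37 °C, with CellTiter-Glo luminescence as endpoint.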
As to `O=c1n(CCCN2CCN(c3cccc(Cl)c3)CC2)nc2ccccn12`, the Potency result was “inactive”. Consider `CC(C)OC(=O)C(C(=O)OC(C)C)=C1SC=CS1`, for which the Potency result was “inactive”.

With `CNC(=O)c1cc(COc2nnc(Nc3ccc(Cl)cc3)c3ccoc23)ccn1`, the Potency entry is “inactive”. `Cc1cc(CS(=O)(=O)c2ccccc2)cc(OCc2ccc(CN3CCC[C@H]3CO)cc2)c1`: the Potency is 1.18 µM (active). On to `COc1ccc(Nc2nccc(NCCO)n2)cc1`, for which the Potency result was “inactive”. With `C[C@H]1Oc2cc(cnc2N)-c2c(nn(C)c2C#N)CN(C)C(=O)c2ccc(F)cc21`, the Potency entry was “inactive”.

For `NC(=O)N1c2ccccc2CC(=O)c2ccccc21`, the Potency result was “inactive”. Turning to `Cc1cncc2cccc(S(=O)(=O)N3CCCN(C(=O)CN)C[C@@H]3C)c12`, the Potency was 6.62 µM (active). Turning to `COC1=C(OC)C(=O)C(CC=C(C)CCC=C(C)CCC=C(C)CCC=C(C)CCC=C(C)CCC=C(C)CCC=C(C)CCC=C(C)CCC=C(C)CCC=C(C)C)=C(C)C1=O`, the Potency result was “inactive”. Turning to `CON=C(C(=O)N[C@@H]1C(=O)N2C(C(=O)O)=C(Cn3ccc(=N)n3CCO)CS[C@H]12)c1csc(N)n1`, the Potency entry was “inactive”. Regarding `COC(=O)C1=C(C)NC(C)=C(C(=O)OC(C)C)C1c1cccc2nonc12` (stereo not given), the Potency entry was “inactive”. With `Clc1cccc(-n2nnnc2NCc2ccccc2Oc2ccccn2)c1Cl`, the Potency entry was “inactive”. Turning to `CC[C@H](CO)Nc1nc(NCc2ccccc2)c2ncn(C(C)C)c2n1`, the Potency result is “inactive”. For `C1=CCOCc2cc(ccc2OCCN2CCCC2)Nc2nccc(n2)-c2cccc(c2)OCC1`, the Potency was 13.2 µM (active). In the case of `Fc1ccc(C(c2ccc(F)cc2)N2CCN(CC=Cc3ccccc3)CC2)cc1`, the Potency entry is “inactive”.
